Screening data as filed in PubChem BioAssay.
Only some compounds are listed: those with a hit (about 2.2% of all), similar ones and a draw of the others.
TDP43 rescue – qHTS of TDP-43 Inhibitors. TDP-43 expressing yeast growth rescue, BacTiter-Glo, 24 h. Potency, µM (series often up to 46.1 µM), usual class: activators. 1.8% of 410,000 active. AID 652104, 2013; further: nearly all actives have a fitted effect of over 50% in size
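Luminescence from BacTiter-Glo reports growth of TDP-43-expressing yeast after 24 hr at 30 deg C with compound. Cells were raffinose-pregrown to mid-log, then seeded in galactose medium at OD600=0.02.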
Abeta yeast res – qHTS for compounds that reverse cellular toxicity of Amyloid beta (A-beta) peptide in yeast: Primary Screen; yeast expressing A-beta42, growth rescue, OD600, 48 h; response scale: 0% DMSO, 100% iron-clioquinol control; Potency, µM (series often up to 46.1 µM), usual class: activators; 0.063% of 410,000 active; AID 1347071, 2019; further: nearly all actives have a fitted effect of over 55% in size
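Growth rescue measured by 600 nm absorbance after 48 h yeast culture at 30 C with compound. Values normalized between DMSO and an equimolar ferric chloride plus clioquinol control.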
Mito fusion yeast – qHTS Assay for Small Molecule Inhibitors of Mitochondrial Division or Activators of Mitochondrial Fusion; S. cerevisiae fusion-defective mutant growth rescue, CellTiterGlo 48 h; Potency, µM (series often up to 46.1 µM), usual class: activators; 0.23% of 320,000 active; AID 485298, 2010; further: nearly all actives have a fitted effect of over 45% in size
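Read-out: ATP-based luminescence (CellTiterGlo, 10 min ambient) reporting growth of fusion-defective ts yeast after 48 hours at 37C on glycerol/ethanol YPEG medium in the presence of compound.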
FUS yeast rescue – qHTS for Suppressors of FUS Proteinopathy: Primary screen using FUS-linked yeast assay. Potency, µM (series often up to 76.6 µM), usual class: activators. 0.24% of 390,000 active. S. cerevisiae FUS-expressing, growth rescue, OD600, 24 h; further: nearly all actives have a fitted effect of over 55% in size
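FUS-expressing yeast, raffinose-pregrown, induced in 2% galactose minimal medium at OD 0.005; compounds in a dilution series, 24hr at 30C. Growth restoration read as absorbance at 600 nm. CP55940 positive control, DMSO negative.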
aSyn rescue – qHTS of alpha-syn Inhibitors; Yeast expressing alpha-synuclein, growth rescue, BacTiter-Glo, 24 h; Potency, µM (titrated, usually from 46.1 µM), usual class: activators; 0.14% of 370,000 active; further: nearly all actives have a fitted effect of over 65% in size
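Rescue of yeast growth: cells expressing toxic alpha-synuclein, induced in galactose at OD600 0.02, incubated with compound 24 h at 30 C. ATP luminescence quantified growth; inhibitors of toxicity appear as activators.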
Hits are given with their value; - = inactive; ? = inconclusive; . = no result given; ! = not confirmed by another sample; [ ] = dose if it differs, or a comment. The call rests on the fitted dose curve; in most records, active means well fitted curve in the direction sought with a large enough effect; inconclusive means small, poorly fitted or top-dose-only effect, or another doubt; inactive means no such curve, though single readings can be large; an effect the other way counts as inactive or inconclusive.

SMILES	TDP43 rescue	Abeta yeast res	Mito fusion yeast	FUS yeast rescue	aSyn rescue
O=[N+]([O-])c1cccc(/C=N/N2CCN(c3ccccn3)CC2)c1	-	-	-	-	-
NS(=O)(=O)c1ccc(NC(=O)c2cnn3c2NC(=C2CC2)C=C3C(F)F)cc1	.	.	.	.	-
Cc1nc(-c2ccc(F)cc2)sc1CCNC(=O)c1cccs1	8.9µM	-	.	-	.
O=c1c2cc3cccnc3nc2ncn1Cc1cccs1	.	.	.	-	.
O=C(Nc1nc2ncccn2c1-c1ccc(F)c(F)c1)c1ccc(F)cc1	.	.	.	-	.
Cc1ccc(C)c(NC(=O)Cn2cnc3c(oc4ccccc43)c2=O)c1	-	-	-	-	-
NS(=O)(=O)c1ccc(CCNC(=O)C2CCN(S(=O)(=O)c3ccccc3)CC2)cc1	-[9.22 µM]	-	-	-	-
CCCN(CC(=O)Nc1ccccc1OC)C(=O)c1ccc(COc2ccccc2)o1	11.2µM	-	-	?	-
COc1cccc(NC=C2C(=O)OC3(CCCCC3)OC2=O)c1	25µM	-	-	.	-
COc1ccc2c(c1)C(=O)CC2	.	.	.	.	-
CCOC(=O)C1=CCC(c2ccc(Cl)cc2)N(S(=O)(=O)c2ccc(C)cc2)C1 (stereo not given)	-	-	.	?	-
CC(=O)Nc1ccc(-c2csc(Nc3cc(C)ccn3)n2)cc1	15.8µM	-	-	-	-
Cc1ccc2c(c1)nnn2C1CCN(C(=O)c2ccccc2F)CC1	-	-	-	-	-
COc1cc(NC(=O)C(c2ccccc2)c2ccccc2)c(C(=O)O)cc1OC	22.4µM	-	-	-	-
O=C(OC12CCCN(C1)/C(=C/c1cccc(Cl)c1)C2)c1ccno1 (stereo not given)	.	.	.	-	.
Cc1ccc2nc(CN3CCN(S(=O)(=O)c4ccc(F)cc4)CC3)oc2c1	15.8µM	-	.	-	.
COc1ccc(OC)c(CCNC(=O)c2nn(C)c3c2CSc2ccccc2-3)c1	22µM	-	.	-	.
O=C(O)c1cccc(N/N=C/c2ccc(F)c(F)c2)c1	25.1µM	-	-	-	-
C=CCn1c(Sc2ncc([N+](=O)[O-])s2)n[nH]c1=O	13µM	-	-	-	-
CCCOc1cccc(C(=O)NC(=S)Nc2cccc(C(F)(F)F)c2)c1	-	-	-	-	-
CC(NC(=O)c1ccc2c(c1)N(Cc1ccc(Cl)cc1)C(=O)c1ccccc1S2=O)c1ccccc1 (stereo not given)	-	-	.	25.1µM	.
CCCN(CC(=O)Nc1ccccc1C)C(=O)COC(=O)c1cnc(C)cn1	-	-	.	-	-
O=C(CN1C(=O)C2CCCCN2C(=O)c2ccccc21)N1CCCC1 (stereo not given)	.	.	.	-	.
CCOc1ccc(N2C(=O)CC(N(C)Cc3ccccc3)C2=O)cc1 (stereo not given)	18µM	-	-	-	-
CCCCCn1nnnc1C1(C)Cn2nccc2C(=O)N1Cc1ccco1 (stereo not given)	.	.	.	-	.
SMILES	TDP43 rescue	Abeta yeast res	Mito fusion yeast	FUS yeast rescue	aSyn rescue
COc1ccc(/C=N/NC(=O)C[n+]2ccccc2)c(OC)c1OC	-	-	-	-	22.4µM
CN(C(=O)c1ccc(Oc2ccc([N+](=O)[O-])cc2)cc1)C1CCCCC1	20µM	-	-	?	-
Cc1c([N+](=O)[O-])cnc(Sc2ccccc2)c1[N+](=O)[O-]	22µM	-	.	-	-
CCCS(=O)(=O)NCCc1cc2c(C)ccc(C)c2[nH]c1=O	4.5µM	-	-	-	-
O=C(CSc1nnnn1C1CCCCC1)Nc1nc2c(s1)CCCC2	13µM	-	?	-	?
O=c1c2ccccc2ncn1CCCSc1ccccc1	13µM	-	-	-	-
CCC(C)Sc1cc(-c2nc3ccc(C)cn3c2NCc2ccccc2)ccc1OC (stereo not given)	-	-	.	32µM!	-
COc1ccc(-c2cc(C(=O)O)sc2C)cc1	22µM	-	-	-	-
O=C1c2ccccc2-n2c1nc1ccccc1c2=O	-	-	-	-	-
COc1cccc(CN(C)C(=S)Nc2cccc(C)c2)c1	11.2µM	-	-	-	-
O=C(CC1C=CCC1)OCCN1CCN(C2CN(Cc3cn(Cc4ccccc4Cl)nn3)S(=O)(=O)C2)CC1 (stereo not given)	.	.	.	-	.
COc1cccc(-c2sc3ccc(OC)cc3c2-c2ccc(OCCN3CCOCC3)cc2)c1	35µM	-	.	?	-
COc1ccc(/C=N/Nc2ccc(C(=O)O)cc2)cc1OC	-	-	-	-	-
CCCc1cc(=O)oc2cc3oc(C)c(C)c3cc12	-	-	-	.	-
O=C(Nc1ccc2c(c1)OCO2)c1cc(C2CCCCN2C(=O)CCCc2ccccc2)on1 (stereo not given)	35µM	-	.	-	-
O=c1c2ccccc2ncn1CCCSc1ccc(Cl)cc1	?	-	-	-	-
O=[N+]([O-])c1ccc(O)c(/C=N/Nc2nc3ccccc3[nH]2)c1	-	-	-	.	-
NN=C1c2cc(S(=O)(=O)NCCO)ccc2-c2ccc(S(=O)(=O)NCCO)cc21	.	.	.	.	-
O=C(NCc1ccc(Cl)cc1)c1csc(-c2cccnc2)n1	16µM	-	-	-	-
C=CCN(Cc1ccc2c(c1)OCO2)C(C#CCCCC)C(C)C (stereo not given)	.	.	.	-	.
CCN1CCN(C(=O)/C(C#N)=C/c2ccc(OC(F)F)cc2)CC1	-	-	-	-	-
CCN(CC)S(=O)(=O)c1ccc(N2CCOCC2)c(NC(=O)c2cc3ccccc3o2)c1	35µM	-	.	-	-
CCc1ccc(S(=O)(=O)Nc2ccc(Cl)cn2)cc1	-	-	-	-	-
O=C(Oc1cccc(-n2cnnn2)c1)C1CCCCC1	11µM	-	-	-	.
CN1CCN(C(=O)c2ccc3nc(-c4ccccc4)c(-c4ccccc4)nc3c2)CC1	-	-	-	-	-
c1ccc(-c2cc(-c3ccccc3)n3ncnc3n2)cc1	-[0.397 µM]	-	-	-	-
COc1cccc(Cn2c(C(C)n3c(-c4cnccn4)nc4ccccc43)nc3ccccc32)c1 (stereo not given)	14µM	-	.	?	?
C#Cc1ccc(NC(=O)C2(C)CCN2C(=O)C/C=C/c2ccccc2)cc1 (stereo not given)	25µM	-	.	-	-
O=S(=O)(c1ccc(CN2CCOCCOCCN(Cc3ccc(S(=O)(=O)C(F)(F)F)cc3)CCOCC2)cc1)C(F)(F)F	.	.	.	-	.
Cc1cccc(N2C(=O)C(Oc3ccc(Cl)cc3Cl)C2C=O)c1C (stereo not given)	15.8µM	-	-	.	-
